Compound activity (PubChem BioAssay)
HP1b chromo inh = HTS for Inhibitors of HP1-beta Chromodomain Interactions with Methylated Histone Tails; AlphaScreen HP1-beta / biotin-H3K9me3 peptide binding; Potency, µM (titrated, usually from 114 µM), without a hit: at the top dose activity change, negative = inhibition, most hits filed as inhibitors; 390,000 tested, 0.56% active; AID 540317, 2011; also: nearly all actives have a fitted effect of over 70% in size
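HP1-beta protein (50 nM final) preincubated 30 min at room temperature with biotinylated H3(1-18)K9me3 peptide (50 nM) in PBS pH 7.4, 0.01% Tween-20, then compound added for 30 min. AlphaScreen streptavidin donor/nickel chelate acceptor beads (10 ug/mL final), 30 min dark, luminescence read.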
G9a inh = qHTS Assay for Inhibitors of Histone Lysine Methyltransferase G9a | 350,000 tested, 8.8% active | G9a H3K9 monomethylation, AlphaScreen, 2 h | Histone-lysine N-methyltransferase EHMT2 (Homo sapiens), Q96KQ7 | Potency, µM (doses to about 102 µM), for inactives: at the highest dose activity, negative = inhibition, hits mostly inhibitors; also: % is scaled to controls: 0 for no effect and ±100 for the full control effect; nearly all actives have a fitted effect of over 75% in size
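G9a (20 nM) preincubated 15 min RT with compounds, then 500 nM biotinylated H3K9 peptide and 20 uM SAM added; 2 h RT reaction. Monomethyl-H3K9 product detected by AlphaScreen with anti-H3K9me1 antibody, streptavidin donor and anti-rabbit IgG acceptor beads.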
JMJD2A Tudor inh = qHTS Assay for Inhibitors of JMJD2A-Tudor Domain; Lysine-specific demethylase 4A (Homo sapiens), O75164; AlphaScreen JMJD2A-Tudor / H3K4me3 peptide binding; Potency, µM (series often up to 114 µM), for the others: at the top dose activity change, negative = inhibition, actives largely listed as inhibitors; 390,000 tested, 4.4% active; AID 504339, 2011; also: % is scaled to controls: 0 for no effect and ±100 for the full control effect; nearly all actives have a fitted effect of over 50% in size
BAZ2B block = qHTS Assay for Inhibitors of BAZ2B; Bromodomain adjacent to zinc finger domain protein 2B (Homo sapiens), Q9UIF8; AlphaScreen BAZ2B-H3K14Ac peptide displacement; Potency, µM (series often up to 114 µM), inactives show at the top dose activity change, negative = inhibition, usual class: inhibitors; 360,000 tested, 4.4% active; also: % is scaled to controls: 0 for no effect and ±100 for the full control effect; nearly all actives have a fitted effect of over 60% in size
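In this displacement format the biotinylated H3(5-23) peptide acetylated at Lys14 serves as ligand at 50 nM, with BAZ2B at 50 nM in PBS pH 7.4 containing 0.01% Tween-20. Donor and acceptor beads are 10 ug/mL final.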
L3MBTL1 inh = qHTS Assay for the Inhibitors of L3MBTL1 | AlphaScreen L3MBTL1–H3K9me1 peptide binding | Potency, µM (titrated, usually from 57.1 µM), for the others: at the highest dose activity, negative = inhibition, actives largely listed as inhibitors | AID 485360, 2010 | 230,000 tested, 0.66% active; also: % is scaled to controls: 0 for no effect and ±100 for the full control effect; nearly all actives have a fitted effect of over 60% in size
Target sequence (Q9Y468 whole entry, looked up): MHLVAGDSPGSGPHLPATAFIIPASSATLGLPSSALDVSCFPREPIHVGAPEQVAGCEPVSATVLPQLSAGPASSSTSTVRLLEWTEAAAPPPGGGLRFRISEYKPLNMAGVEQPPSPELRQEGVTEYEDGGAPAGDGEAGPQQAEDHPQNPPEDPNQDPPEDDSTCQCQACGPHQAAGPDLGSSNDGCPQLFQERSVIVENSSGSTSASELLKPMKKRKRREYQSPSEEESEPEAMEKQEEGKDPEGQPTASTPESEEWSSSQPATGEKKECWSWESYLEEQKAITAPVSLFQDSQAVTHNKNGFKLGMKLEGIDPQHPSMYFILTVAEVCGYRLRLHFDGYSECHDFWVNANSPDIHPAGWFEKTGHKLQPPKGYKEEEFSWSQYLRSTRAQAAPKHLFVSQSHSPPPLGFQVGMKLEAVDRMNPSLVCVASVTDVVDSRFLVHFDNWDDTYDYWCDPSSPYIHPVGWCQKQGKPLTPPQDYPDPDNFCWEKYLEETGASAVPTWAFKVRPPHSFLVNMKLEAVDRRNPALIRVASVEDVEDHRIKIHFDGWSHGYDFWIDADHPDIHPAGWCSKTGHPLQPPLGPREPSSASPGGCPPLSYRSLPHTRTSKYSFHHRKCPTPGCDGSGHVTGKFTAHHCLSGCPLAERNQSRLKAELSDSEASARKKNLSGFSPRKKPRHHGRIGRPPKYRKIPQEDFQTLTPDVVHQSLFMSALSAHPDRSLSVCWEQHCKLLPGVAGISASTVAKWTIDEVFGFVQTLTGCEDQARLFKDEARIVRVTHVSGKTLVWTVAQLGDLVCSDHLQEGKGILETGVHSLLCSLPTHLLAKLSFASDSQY
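Displacement of a biotinylated histone H3(1-15) peptide monomethylated at Lys9 (75 nM) from L3MBTL1 (50 nM) was measured by AlphaScreen after a 30 min room-temperature compound incubation; cefsulodin titration served as intraplate control.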
Sfp inh = qHTS Assay for Inhibitors of Bacillus subtilis Sfp phosphopantetheinyl transferase (PPTase) | Biochemical Sfp PPTase activity, qHTS | Potency, µM, inactives show largest response in the series, negative = inhibition, actives largely listed as inhibitors | 310,000 tested, 3.5% active;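 also: the enzyme is Sfp with the accession as filed and its product quenches rhodamine fluorescence; 0% = enzyme reaction without inhibitor and -100% = no enzyme wells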
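Compounds were incubated with enzyme (final 15 nM) for 15 min at room temperature before substrate addition started the reaction. Fluorescence at 525 nm excitation, 598 nm emission was recorded immediately and after 30 minutes.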
* marks the source's active call; other numbers are inactive results; ? = inconclusive; · = not tested or not shown; [ ] = dose if it differs, or a comment. The list is not random: actives were taken first. Their share in the collection is about 12%. Calls follow the shape of the dose curve; as a rule, active = well fitted curve in the direction sought with a large enough effect; inconclusive = small, poorly fitted or top-dose-only effect, or another doubt; inactive = no such curve, though single readings can be large; an effect the other way counts as inactive or inconclusive. Potency is read from the fitted curve at half-maximal effect.

SMILES	HP1b chromo inh	G9a inh	JMJD2A Tudor inh	BAZ2B block	L3MBTL1 inh	Sfp inh
CCCCCn1c(=O)[nH]c2cc(C(=O)NCc3ccccn3)ccc2c1=O	11%	40µM*	?	79µM*	3%	-5%
CCOc1ccc(S(=O)(=O)N2CCN(Cc3ccc4c(c3)OCO4)CC2)cc1OCC	22%	-1%	-23%	-28%	·	5%
CC(C)Cn1c(-c2ccccc2)nc(=S)c2c1CCCC2	28%	?	2%	2%	·	10%
CCc1ccc(C(C)NC(=O)c2cc(C)oc2C)cc1 (stereo not drawn)	?	?	-15%	-3%	-10%	16µM*
CCOc1ccc(CCNC(=O)CCCn2c(=O)c3cccn3c3ccccc32)cc1	10%	-5%[59 µM]	-12%	3%	·	·
Cc1c(C)n(CCc2ccccc2)c2ncnc(NCCCN(C)C)c12	?	-19%[2.33 µM]	?	45µM*	·	-8%
Cc1ccc(NC(=O)Cn2nc(-c3ccccc3)nc(Cc3ccc(Cl)cc3)c2=O)cc1	24%	0%[59 µM]	-11%	-3%	·	·
CN(CCOCCOc1ccc(Cl)cc1Br)Cc1ccccc1	34%	37%	1%	2%	14%	3%
Cc1cc(OCC(=O)N2CCC(C(=O)O)CC2)c2c(C)c(C)c(=O)oc2c1	36%	18%	-13%	-11%	3%	-3%
O=C(Nc1sc2c(c1C(=O)O)CCCCC2)c1ccccc1	?	·	-28%	?	-26%	40µM*
COC(=O)c1ccccc1NC(=O)CSc1ncccn1	33%	-4%	-12%	-4%	1%	18%
Cc1nnc(Nc2ccc(O)cc2)[nH]c1=O	4%	50µM*	-11%	-26%	?	6%
Cc1ccc(C2=Nc3ccccc3N(CC(=O)NCc3ccccc3Cl)C(=O)C2)cc1C	26%	-6%[59 µM]	-20%	-16%	·	·
O=c1[nH]cnc2nc3n(c12)CCCCC3	24%	10%[12.7 µM]	-14%	3%	·	2%
Cn1cc([N+](=O)[O-])c(C(=O)Nc2sc3c(c2C#N)CCC3)n1	31%	7%	-12%	-30%	·	12%
O=C(CC1SC2=NCCN2C1=O)Nc1ccc(Cl)cc1 (stereo not drawn)	17%	-2%[59 µM]	-9%	0%	26%[11.4 µM]	15%
